Screening data (PubChem)
DT40 TDP1 no CPT: qHTS for Inhibitors of human tyrosyl-DNA phosphodiesterase 1 (TDP1): qHTS in cells in absence of CPT. Potency, µM (series often up to 46.2 µM), for inactives: at the top dose activity change, negative = growth inhibition, hits mostly inhibitors. DT40 Tdp1-/- hTDP1 cells, no CPT, ATP luminescence, 48 h. 420,000 compounds, 15% hits; note: potency is the fitted concentration of half-maximal effect; nearly all actives have a fitted effect of over 55% in size
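Stably hTDP1-transfected Tdp1-null chicken DT40 cells were treated with library compounds minus camptothecin and grown for at least 48 hr at 37 °C, after which cellular ATP was quantified by luminescence.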
12-LOX inh: blocks human arachidonate 12S-lipoxygenase | 580,000 compounds, 1.1% hits | P18054 | purified 12hLO, xylenol orange hydroperoxide absorbance | Potency, µM (doses to about 108 µM), for the others: at the highest dose activity change, negative = inhibition, actives largely listed as inhibitors; note: potency is the fitted concentration of half-maximal effect
Target sequence (P18054 whole entry, looked up): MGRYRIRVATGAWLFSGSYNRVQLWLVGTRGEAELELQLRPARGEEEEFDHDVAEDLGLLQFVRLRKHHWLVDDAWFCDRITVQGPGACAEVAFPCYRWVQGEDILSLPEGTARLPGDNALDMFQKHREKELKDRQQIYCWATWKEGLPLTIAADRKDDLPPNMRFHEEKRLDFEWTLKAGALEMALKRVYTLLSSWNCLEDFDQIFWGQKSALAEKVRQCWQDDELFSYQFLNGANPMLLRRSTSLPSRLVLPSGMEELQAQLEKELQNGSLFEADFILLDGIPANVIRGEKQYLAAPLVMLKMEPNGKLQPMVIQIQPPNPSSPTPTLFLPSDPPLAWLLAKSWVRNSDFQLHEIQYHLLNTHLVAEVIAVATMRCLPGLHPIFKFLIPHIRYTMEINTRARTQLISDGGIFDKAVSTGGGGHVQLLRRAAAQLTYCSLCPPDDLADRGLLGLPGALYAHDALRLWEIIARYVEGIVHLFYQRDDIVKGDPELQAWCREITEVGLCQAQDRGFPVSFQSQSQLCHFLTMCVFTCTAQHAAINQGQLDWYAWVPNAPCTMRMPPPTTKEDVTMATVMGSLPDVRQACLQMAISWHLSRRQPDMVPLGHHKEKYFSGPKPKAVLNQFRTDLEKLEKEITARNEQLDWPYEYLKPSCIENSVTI
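Hydroperoxide product was detected by ferrous iron/xylenol orange as the 573 to 405 nm absorbance ratio. Arachidonic acid at 40 uM (final) was turned over for 30 min at room temperature by 150 nM human 12hLO, pH 7.0 Hepes buffer, after 15 min compound preincubation.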
HT1080-NT tox: kills 2HG-producing HT-1080-NT fibrosarcoma cells; HT-1080-NT fibrosarcoma viability, CellTiter-Glo ATP luminescence, 48 h; Potency, µM (highest dose often 46.1 µM), inactives show at the top dose activity, negative = less viability, usual class: cytotoxic; 360,000 compounds, 1.6% hits;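 note: NT is the 2HG producing partner of a matched IDH1 knockdown line; potency is the fitted concentration of half-maximal effect; 0% = DMSO-treated cells and -100% = media-only wells without cells; nearly all actives have a fitted effect of over 55% in size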
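Read-out is CellTiter-Glo luminescence after 10 minutes at room temperature, following 48 hours' compound treatment of HT-1080-NT cells (750 cells/well, RPMI, 5% FBS, 37 degrees C).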
IL-1B inflam inh: blocks inflammasome-driven IL-1 beta release | THP-1 LPS/ATP IL-1B secretion, AlphaLISA, 16 h; active compounds read low | activity change, % at 57.5 µM | 360,000 compounds, 4.7% hits; in the data active = activity change below about -50%; inconclusive = mostly about -30% to -49%
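Secreted IL-1B measured by AlphaLISA bead assay after 16 h compound exposure of THP-1 cells; compounds (final up to 57.5 uM) added 1 h before LPS (250 ng/mL) and ATP (1.25 mM) stimulation; lower signal means less secretion.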
HT1080 IDH1KD tx: toxicity to HT-1080 IDH1 knockdown cells (counter line); 360,000 compounds, 2% hits; HT-1080 IDH1 knockdown viability, ATP luminescence, 48 h; Potency, µM (highest dose often 46.1 µM), inactives show at the top dose activity, negative = toxicity, actives largely listed as cytotoxic; AID 686971;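 note: potency is the fitted concentration of half-maximal effect; 0% = DMSO wells and -100% = cell-free medium wells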
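Assay cells: HT-1080 with IDH1 knockdown, 750 per well, RPMI/5% FBS. Exposure: 48 h at 37 °C following 2 h pre-incubation. Read: CellTiter-Glo luminescence; fitted concentration-response, curve class assigned.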
DT40 TDP1 CPT: DT40-hTDP1 cell growth loss with CPT; chicken DT40 Tdp1-/-;hTDP1 cells + 20 nM CPT, ATP luminescence, 48 h; Potency, µM (top dose mostly 46.2 µM), for the others: at the top dose activity change, negative = growth inhibition, most hits filed as inhibitors; 420,000 compounds, 12% hits; AID 686979; note: potency is the fitted concentration of half-maximal effect; nearly all actives have a fitted effect of over 55% in size
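Chicken DT40 Tdp1-/- cells stably complemented with human TDP1 were seeded at 400 cells/well in medium containing 20 nM camptothecin, exposed to pin-transferred compounds, and grown at 37 °C for at least 48 hr. Viability was read as ATP luminescence.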
* marks the source's active call; other numbers are inactive results; ? = inconclusive; nt = no result given; [ ] = remark or other dose. Many of the other results were omitted from the sample, so hits are more common in it than they were. Unless noted, calls come from the whole dose curve; as a rule, active = well fitted curve in the direction sought with a large enough effect; inconclusive = small, poorly fitted or top-dose-only effect, or another doubt; inactive = no such curve, though single readings can be large; an effect the other way counts as inactive or inconclusive. Unless noted, % is set by controls: 0 for no effect and ±100 for the full control effect.

SMILES	DT40 TDP1 no CPT	12-LOX inh	HT1080-NT tox	IL-1B inflam inh	HT1080 IDH1KD tx	DT40 TDP1 CPT
COc1cc2c(cc1OC)-c1cc3ccc(OC)c(OC)c3c[n+]1CC2	5.2µM*	-12%	25%	21	14%	5.2µM*
COc1cccc(CCNC(=O)c2c(O)nc3cc(C)ccn3c2=O)c1	14%	-6%	nt	nt	nt	4%
Cc1cccc(N2CCN(C(=O)c3ccc4nc(N5CCCCC5)sc4c3)CC2)c1C	18µM*	16%	7%	34	5%	21µM*
c1ccc(-c2nc3cc4ccccc4cc3[nH]2)nc1	?	2%	?	-95*	?	?
COc1ccccc1/C=C1\SC(=S)N(CCC(=O)NC2=NCCS2)C1=O	1%	-16%	4%	0	17%	1%
Cc1cc(C)cc(OCC(=O)Nc2cccc(-c3nc4ncccc4o3)c2)c1	21µM*	8%[57.4 µM]	11%	?	11%	23µM*
COC(=O)C1CCN(CC(=O)N(C)CC(=O)Nc2ccc(Cl)c(C(F)(F)F)c2)CC1	nt	2%	nt	nt	nt	nt
CCOC(=O)C1=C(c2ccccc2)c2ccccc2N(S(=O)(=O)C(F)(F)F)C1C(=O)OCC (stereo unspecified)	?	-20%	4%	-4	2%	?
CCOC(=O)c1c(S(=O)(=O)N2CCN(c3cc(Cl)ccc3C)CC2)c(C)n(C)c1C	21µM*	-9%	nt	nt	nt	?
CCNC(=O)c1ccc2nc(CCc3ccccc3)oc2c1	-19%	-6%	nt	nt	nt	-23%
COCc1nn2c(N)c(-c3ccccc3)cnc2c1-c1ccccc1	-23%	6%	3%	-12	15%	6%
Cc1nc(Cc2nnc(SC(C)C(=O)Nc3cccc(C#N)c3)o2)cs1 (stereo unspecified)	7%	nt	-1%	8	0%	14%
COc1cc(C(C(=O)NC2CCCCC2)N(C(=O)Cc2c[nH]c3ccccc23)c2ccc(C)cc2)cc(OC)c1OC (stereo unspecified)	26µM*	-9%	-4%	-16	-11%	23µM*
COc1ccc(C(=O)COC(=O)c2ccc(N(C)C)cc2)cc1	-28%	0%	24%	21	20%	-8%
Cn1c(/C=N/NC(=O)c2ccccc2Br)nc2ccccc21	18µM*	-27%	?	-9	?	?
CCN(CC(=O)Nc1cccc(OC)c1)C(=O)c1cccc(S(=O)(=O)N2CCc3ccccc32)c1	16µM*	?	0%	-13	2%	23µM*
O=C(NN=Cc1ccccc1Cl)c1ccccc1	?	-14%	-5%	-3	-1%	-4%
Cc1cccc(NS(=O)(=O)c2cc(C(=O)Nc3ccc4oc(C)nc4c3)ccc2C)c1	nt	14%	nt	nt	nt	nt
COc1ccc(C(=O)NC(C)c2nnc(SCc3ccc(Cl)c(Cl)c3)n2C)cc1 (stereo unspecified)	-21%	4µM*	7%	?	-26%	-24%
CS(=O)(=O)c1ccccc1NC(=O)CSc1nc(C2CC2)n(-c2ccccc2)n1	nt	34%	nt	nt	nt	nt
CCOC(=O)Nc1ccc(NS(=O)(=O)c2cc(F)ccc2F)cc1	nt	8%	nt	nt	nt	nt
CCN(CC)S(=O)(=O)c1cccc(-c2nc3n(n2)Cc2ccccc2-3)c1	23µM*	?	4%	-17	6%	?
Cc1ccc(-c2ccc(/C=N/N3C(=O)C4C5C=CC(CC5)C4C3=O)o2)c([N+](=O)[O-])c1 (stereo unspecified)	?	-15%	-21%	-24	10%	18µM*
CCc1noc(C)c1C(=O)Nc1cc(S(=O)(=O)N2CCOCC2)ccc1N1CCN(CC)CC1	2%	?	3%	1	1%	1%
FC(F)(F)c1nnc2c(Sc3ccccc3)nc3ccc(Cl)cc3n12	0.58µM*	-5%	9.2µM*	-70*	-12%	0.65µM*
SMILES	DT40 TDP1 no CPT	12-LOX inh	HT1080-NT tox	IL-1B inflam inh	HT1080 IDH1KD tx	DT40 TDP1 CPT
CCOC(=O)c1[nH]c2ccc(OCC)cc2c1NC(=O)CN1CCN(c2ccccc2)CC1	?	-21%	6%	-19	-2%	21µM*
O=C(CN1C(=O)NC2(CCc3ccccc32)C1=O)c1c[nH]c2ccccc12 (stereo unspecified)	-16%	-4%	-17%	-11	-22%	-3%
O=C(Cc1cccn1-c1cccc(Cl)c1)NCc1ccc(N2CCOCC2)cc1	nt	4%	nt	nt	nt	nt
c1ccc(CSc2nnc(NC3CCCCC3)s2)cc1	21µM*	-2%	-2%	-52*	2%	?
O=C(Cc1c[nH]c2ncc(-c3ccccc3C(F)(F)F)cc12)N1CCOCC1	nt	-13%[176 µM]	nt	nt	nt	nt
C/C(=N/N=C(c1ccccc1)c1ccccc1)c1ccncc1	nt	-1%	nt	nt	nt	nt
Cc1cc2ncc(C(=O)NCCc3ccccc3)cn2n1	nt	-1%[176 µM]	nt	nt	nt	nt
Cc1cccc(NC(=S)NC(NC(=O)OCc2ccccc2)C(Cl)(Cl)Cl)c1 (stereo unspecified)	?	-29%	?	-3	?	23µM*
Cc1cccc(OCCC(=O)NNC(=O)c2ccoc2C)c1	-3%	19%	14%	18	-1%	-20%
Cc1cccc(CN2CCCCCCN(C)C(=O)[C@@H]3CCC[C@@H]32)c1	nt	65%	nt	nt	nt	nt
O=C(Cn1c(=O)oc2cc(Cl)ccc21)NC1CCc2n[nH]c(=O)n2CC1 (stereo unspecified)	nt	21%	nt	nt	nt	nt
Brc1ccc(-c2nc3ccc(Br)cn3c2Cc2ccccc2)cc1	21µM*	?	?	-16	?	?
CC(C)c1ccc(C(=O)Nc2cc(-c3ccccc3F)nn2-c2ccccc2)cc1	10µM*	-19%	nt	nt	nt	21µM*
Cc1cccc(N2CCN(S(=O)(=O)c3ccc(-c4cc(C(F)(F)F)on4)s3)CC2)c1C	-14%	-22%	nt	nt	nt	5%
c1ccc(C(c2ccccc2)N2CCN(c3nc4ccccc4n4cnnc34)CC2)cc1	3.7µM*	17%	0%	36	-3%	?
COCCN1C(=O)c2ccccc2NC1c1cc2ccccc2[nH]c1=O (stereo unspecified)	nt	1%	nt	nt	nt	nt
COc1ccc(-c2cn3cccnc3n2)cc1NC(=O)Nc1ccc(Cl)cc1	16µM*	?	nt	nt	nt	?
COCCN1CCCC(CNCc2cn(C)nc2-c2ccc(Oc3ccccc3)cc2)C1 (stereo unspecified)	5.8µM*	-6%	?	-51*	?	18µM*
COC(=O)c1cc2c(C)[nH]c(C)c2cc(C(=O)OC)c1=O	6.5µM*	-4%	0%	-19	1%	7.3µM*
